Bioassay records from PubChem BioAssay.
Rows were chosen to be rich in hits. Some 3.7% of all compounds tested hit in one or more screens of this group.
GPR32 ag: agonists of human resolvin D1 receptor DRV1 (GPR32) | O75388 | CHO-K1 GPR32 beta-arrestin PathHunter luminescence, 90 min; zero percent set by DMSO-only wells | activation, % at 76.9 µM | actives 2.5% (n = 48,000) | AID 1346428;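 active means activation of at least 60% and not above a set upper limit, about 1 call in 100 departs from these limits; inconclusive means activation of 40% to 60%, or above that upper limit; inactive means activation under 40%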
Target sequence (O75388 whole entry, looked up): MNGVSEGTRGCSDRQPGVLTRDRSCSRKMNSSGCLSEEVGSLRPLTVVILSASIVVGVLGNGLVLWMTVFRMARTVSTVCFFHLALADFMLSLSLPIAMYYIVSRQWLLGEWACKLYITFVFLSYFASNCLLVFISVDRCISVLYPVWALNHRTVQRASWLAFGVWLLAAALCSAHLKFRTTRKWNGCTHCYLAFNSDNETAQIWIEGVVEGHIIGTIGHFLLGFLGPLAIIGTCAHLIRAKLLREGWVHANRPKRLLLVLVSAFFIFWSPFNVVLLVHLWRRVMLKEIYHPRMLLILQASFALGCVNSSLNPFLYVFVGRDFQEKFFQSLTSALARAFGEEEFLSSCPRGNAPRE
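Engineered CHO-K1 line co-expressing GPR32-ProLink and EA-beta-arrestin. Compound treatment lasted 90 min at 37 °C. Luminescence was recorded after 1 h with substrate at ambient temperature, relative to DMSO basal wells.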
HTT-AS act: activates huntingtin-antisense promoter activity | actives 0.24% (n = 48,000) | Potency, µM (top dose mostly 57.5 µM), hits mostly activators | HEK293 HTT-AS promoter firefly luciferase reporter, 24 h; response scale: percent change from vehicle, -100% = no light; further: nearly all actives have a fitted effect of over 55% in size
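HEK293 Fluc reporter, 2,500 cells/well, 24 h pre-culture; cpds up to 57.5 uM final, 24 h 37 degrees C; Dual-Glo, 10 min RT; normalized vehicle = 0%, zero RLU = -100%.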
HTT prom inh: HTT promoter inhibition; Potency, µM (doses to about 57.5 µM), usual class: inhibitors; actives 0.93% (n = 48,000); AID 1508623; HEK293 HTT promoter firefly luciferase reporter, 24 h; further: nearly all actives have a fitted effect of over 50% in size
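Luminescence was read after Dual-Glo reagent and a 10 min room-temperature incubation. Values were normalized to vehicle (0% activity) and zero RLU (-100% activity). Reporter HEK293 cells had been exposed to compounds (up to 57.5 uM final) for 24 h.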
Numbers stand for hits; . = inactive; ? = inconclusive; / = not tested or not shown; ! = a repeat was not active; [ ] = remark or other dose. Unless noted, the call rests on the fitted dose curve; in most records, active means well fitted curve in the direction sought with a large enough effect; inconclusive means small, poorly fitted or top-dose-only effect, or another doubt; inactive means no such curve, though single readings can be large; an effect the other way counts as inactive or inconclusive.

SMILES	GPR32 ag	HTT-AS act	HTT prom inh
Cc1cc(C)cc(Nc2cc(C(=O)NCc3ccccc3)c3ccccc3n2)c1	.	.	.
CCCn1c(=O)c2sccc2n2c(CCCC(=O)NCc3ccccc3)nnc12	.	.	.
N#Cc1c(-n2ncnc2-c2ccc(F)cc2)sc2c1CCCCC2	69	.	?
CCNc1nc(NCc2ccc(F)cc2)c2cnn(C)c2n1	72	.	?
CCC(C)Nc1ncnc2c1cnn2-c1ccc(F)cc1 (stereo unspecified)	65	?	.
CC(C)c1ccc(NC(=O)c2ccc3c(c2)CCCN3S(C)(=O)=O)cc1	.	.	10µM
Cc1cccc(NC(=O)Cn2c(=O)n(CCc3ccccc3)c(=O)c3ccccc32)c1	74.8	.	.
Cc1ccc(Cl)cc1-n1ncc2c(NCc3ccc(F)cc3)ncnc21	.	.	?
N#Cc1c(-n2ncnc2-c2cccc(Br)c2)sc2c1CCCCC2	.	.	?
O=C(c1ccc(F)c(F)c1Nc1ccc(I)cc1F)N1CC(O)([C@H]2CCCCN2)C1	/	.	?
Cn1nc(-c2ccc(OCC(=O)Nc3ccccc3)cc2)c2ccccc2c1=O	.	.	?
CC(=O)c1ccc(NC(=O)CSc2nccn2Cc2ccc3c(c2)OCO3)cc1	.	.	.
O[C@@H](CNC[C@H](O)[C@H]1CCc2cc(F)ccc2O1)[C@@H]1CCc2cc(F)ccc2O1	62	.	.
Cc1nc2n(c(=O)c1CCN1CCC(c3noc4cc(F)ccc34)CC1)CCCC2O (stereo unspecified)	.	/	/
O=C(NCC(c1cccs1)S(=O)(=O)c1ccccc1)c1ccc(C(F)(F)F)cc1 (stereo unspecified)	.	.	?
O=C(Nc1cccc2c(=O)cc(-c3nn[nH]n3)oc12)c1ccc(OCCCCc2ccccc2)cc1	94	.	?
CC1Cc2cc(S(=O)(=O)NCCc3ccccc3)ccc2N1C(=O)C1CCC1 (stereo unspecified)	.	/	/
COc1cc2[nH]c(=O)n(CCCC(=O)N3CCN(c4cccc(C(F)(F)F)c4)CC3)c(=O)c2cc1OC	.	.	.
CCOC(=O)C1=C(C)NC(C)=C(C(=O)OCC)C1c1c(F)c(F)c(F)c(F)c1F	.	/	/
CC(C)=CCCC(C)=CCCC(C)=CCCC(C)=CCCC(C)=CCCC(C)=CCCC(C)=CCCC(C)=CCCC(C)=CCO	/	.	.
CCCCN(CCCC)C(=O)CN(C)S(=O)(=O)c1ccc2c(c1)c(=O)n(C)c(=O)n2C	.	.	.
Cc1cc(NC(=O)c2ccccc2F)ccc1-c1nc2ccccc2s1	.	0.891µM	.
CCCCNC(=O)c1cc2n(n1)CCCN(Cc1ccc(C)cc1)C2=O	.	.	.
CCc1ccccc1S(=O)(=O)Cc1ccc(C(=O)NCc2ccc(Cl)cc2)o1	?	.	?
Cc1ccc(CNc2ncnc3c2cnn3-c2ccc(Cl)cc2)cc1	.	.	.
SMILES	GPR32 ag	HTT-AS act	HTT prom inh
Cc1cc(C(C)Nc2ccccc2)c2nc(N3CCOCC3)cc(=O)n2c1 (stereo unspecified)	/	.	.
CCCCCCCCCCCCCC(=O)N[C@H](CO)[C@H](O)c1ccc([N+](=O)[O-])cc1	/	.	.
COc1ccc(C(=O)NCCn2cc(SCC(=O)Nc3ccc4c(c3)OCCO4)c3ccccc32)cc1OC	.	.	.
COc1ccc(NC(=O)c2c(C)oc3ccc(O)c(CN4CCCC(C)C4)c23)cc1 (stereo unspecified)	61	/	/
CCOC(=O)CSc1nc2ccc(NC(=O)c3ccccc3)cc2s1	82.0	.	.
CC(C)C[C@@H]1[C@H](c2ccccc2)OC(=O)N1CCCN1CCCCCC1	.	.	.
O[C@@H](COc1cccc2ncccc12)CN1CCN(C2c3ccccc3[C@@H]3[C@H](c4ccccc42)C3(F)F)CC1 (stereo partly specified)	.	.	?
O=C(c1ccc(F)cc1)C1CCN(CCn2c(=S)[nH]c3ccccc3c2=O)CC1	68	.	.
O=C(Nc1ccc2nc(SCC(=O)N3CCCC3)sc2c1)c1ccccc1F	.	.	.
Cc1ccc(S(=O)(=O)NCCc2csc(-c3cccc(F)c3)n2)cc1	80	.	?
O=C(NCCCNc1nc(Nc2cccc(NC(=O)N3CCCC3)c2)ncc1I)c1cccs1	/	.	?
Cc1ccc(NC(=O)CSc2c3c(nc4ccccc24)CCCC3)cc1F	65	.	.
OCc1ccc(-c2ccc(-c3ccc(CO)s3)o2)s1	/	.	.
COc1cc(OC)cc(C(=O)Nc2ccc3nc4c(c(Nc5ccc(OC)c(OC)c5)c3c2)CCCC4)c1	85	.	?
O=S(c1cc(Cl)cc(Cl)c1O)c1cc(Cl)cc(Cl)c1O	.	.	.
COc1ccc(-c2cc(C(=O)Oc3cccc(C)c3C)c3ccccc3n2)cc1	.	.	.
Cc1cccc(Cn2c(=O)n3nc(-c4ccccc4)nc3c3ccccc32)c1	.	.	?
Cc1ccc(NC(=O)CSc2nc3ccc(NC(=O)CCc4ccccc4)cc3s2)cc1	65.9	.	.
COc1ccccc1C(=O)NC1(C(F)(F)F)C(=O)NC(C)=C1C#N (stereo unspecified)	.	.	.
Cc1ccc(CN2C(=O)C(O)(c3c[nH]c4ccccc34)c3cc(Cl)ccc32)cc1 (stereo unspecified)	87.0	.	.
Cc1cc(Nc2cccc(Cl)c2)nc2ccc(NC(=O)c3cccnc3)cc12	60.5	.	?
Cc1oc(-c2ccc(C(=O)NCCC(C)C)cc2)nc1CN1CCc2ccccc21	.	.	?
CC(C)C[C@H](NC(=O)CNC(=O)c1cc(Cl)ccc1Cl)B1OC(=O)CC(CC(=O)O)(C(=O)O)O1 (stereo partly specified)	/	.	?
O=C1c2c(O)cc(O)cc2O[C@H](c2cc(O)c(O)c(O)c2)[C@H]1O	/	.	.
COc1cc(-c2cc3n(C)c(C)c(CCC(=O)NC4CCCCC4)c(=O)n3n2)cc(OC)c1OC	.	.	.
SMILES	GPR32 ag	HTT-AS act	HTT prom inh
Cc1ccc(Cl)cc1-n1ncc2c(NCCCc3ccccc3)ncnc21	78	.	?
CC[C@@]1(O)C[C@H](O[C@H]2C[C@H](N(C)C)[C@H](O[C@H]3C[C@H](O)[C@H](O[C@H]4CCC(=O)[C@H](C)O4)[C@H](C)O3)[C@H](C)O2)c2c(cc3c(c2O)C(=O)c2c(O)cccc2C3=O)[C@@H]1C(=O)OC	/	.	.
CCN(CC)CCCCNc1nc2cc(Cl)c(Cl)cc2nc1-c1ccc(-c2cccs2)s1	/	.	?
Cc1ccc2nc(-c3cccc(NC(=O)CSc4ccc(Cl)cc4)c3)oc2c1	.	?	.
CCC(C(=O)O)c1ccc(N2Cc3ccccc3C2=O)cc1 (stereo unspecified)	.	?	.
NC[C@H]1O[C@H](O[C@H]2[C@H](O[C@@H]3O[C@H](CO)[C@@H](O)[C@H]3O)C(O)[C@H](N)C[C@@H]2N)[C@H](N)[C@@H](O)[C@@H]1O (stereo partly specified)	.	.[11.5 µM]	.[11.5 µM]
COc1ccc(Nc2c3c(nc4ccc(NC(=O)c5cc(Cl)ccc5OC)cc24)CCCC3)cc1OC	61	.	?
Cc1ccc2ccc3cc(C(=O)N4CCN(c5ccccc5)CC4)nc3c2[nH]1	.	.	?
COC(=O)c1ccccc1NC(=O)[C@H]1O[C@@H]2OC(C)(C)O[C@@H]2[C@H]2OC(C)(C)O[C@H]21	.	.	.
CC(=O)c1ccc(N2CCN(C(=O)Nc3ccc(C(C)C)cc3)CC2)cc1	.	.	22.4µM
Cc1cc(Nc2cccc(Cl)c2)nc2ccc(NC(=O)c3cccc(N(C)C)c3)cc12	.	.	.
Cc1ccccc1-c1noc(-c2nnn(-c3ccccc3C)c2N)n1	.	0.71µM	.
CCc1ccc(NC(=O)C2CCC(CNS(=O)(=O)c3ccc4c(c3)CC(C)N4C(C)=O)CC2)cc1 (stereo unspecified)	.	.	?
C[C@]12C=CC(=O)C=C1CC[C@@H]1[C@@H]2[C@@H](O)C[C@@]2(C)[C@@H]1CC[C@]2(O)C(=O)CO	/	.	.
Cc1ccc(NC(=O)CSc2nc3ccc(NC(=O)COc4ccc(C)cc4)cc3s2)cc1	.	.	.
